Compound activity as filed in PubChem.
MCF10A rereplic: induces DNA re-replication in MCF 10a normal breast cells | MCF 10A DNA re-replication, Hoechst nuclear intensity, 48 h | Potency, µM (series often up to 46.1 µM), without a hit: at the highest dose activity, positive = re-replication, hits mostly activators | 2.9% of 350,000 active | AID 624296; also: potency is read from the fitted curve at half-maximal effect; % of control where 0% means no effect; nearly all actives have a fitted effect of over 50% in size
KB-V1 MDR tox: KB-V1 MDR subline cytotoxicity; KB-V1 MDR cells viability, CellTiter-Glo, 72 h; Potency, µM (series often up to 46.1 µM), most hits filed as cytotoxic; 3.4% of 400,000 active; also: potency is read from the fitted curve at half-maximal effect; % is scaled to controls: 0 for no effect and ±100 for the full control effect; nearly all actives have a fitted effect of over 60% in size
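KB-V1 cells (P-gp-expressing MDR subline of KB-3-1) in phenol-red-free DMEM with 10% FBS were exposed to library compounds over a concentration series for 72 h at 37 degrees C. Viability read by CellTiter-Glo luminescence; concentration-effect curves fitted after normalization.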
KB-3-1 cytotox: kills parental KB-3-1 adenocarcinoma cells; KB-3-1 viability, CellTiter-Glo ATP luminescence, 72 h; Potency, µM (series often up to 46.1 µM), usual class: cytotoxic; 1.4% of 400,000 active; also: potency is read from the fitted curve at half-maximal effect; % is scaled to controls: 0 for no effect and ±100 for the full control effect; nearly all actives have a fitted effect of over 60% in size
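KB-3-1 cells, DMEM (no phenol red) + 10% FBS; compound by pin transfer, 72 h, 37 °C. Readout: CellTiter-Glo luminescence after 10 min. Data normalized, curve-fitted.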
SW480 rerep: inducers of DNA re-replication in SW480 colon cancer cells | SW480 DNA re-replication, Hoechst DNA content imaging, 48 h | Potency, µM (highest dose often 46.1 µM), without a hit: at the top dose re-replication activation, hits mostly activators | 1.8% of 340,000 active | AID 624297; also: potency is read from the fitted curve at half-maximal effect; % of control where 0% means no effect; nearly all actives have a fitted effect of over 55% in size
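250 cells/well; 23 nL cpd via pin tool; 48 hr, 37 C, 5% CO2; Hoechst 40 min; imager read of total nuclear intensity, ex 405/em 500-530 nm.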
IL1B secr inh: inhibitors of inflammasome signaling (IL-1 beta secretion) | activity change, % at 57.5 µM | THP-1 LPS/ATP IL-1B secretion, AlphaLISA, 16 h; stronger effect = lower value | 4.7% of 360,000 active; in the data active = activity change below about -50%; inconclusive = mostly about -30% to -49%; also: % is scaled to controls: 0 for no effect and ±100 for the full control effect
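Secreted IL-1B measured by AlphaLISA bead assay after 16 h compound exposure of THP-1 cells; compounds (final up to 57.5 uM) added 1 h before LPS (250 ng/mL) and ATP (1.25 mM) stimulation; lower signal means less secretion.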
* = called active by the depositor; i = inactive; ? = inconclusive; . = no result given. Compounds with a hit are over-represented: about 9.9% of the library has one in this group of screens. Unless noted, calls follow the shape of the dose curve; as a rule, active = well fitted curve in the direction sought with a large enough effect; inconclusive = small, poorly fitted or top-dose-only effect, or another doubt; inactive = no such curve, though single readings can be large; an effect the other way counts as inactive or inconclusive.

SMILES | MCF10A rereplic | KB-V1 MDR tox | KB-3-1 cytotox | SW480 rerep | IL1B secr inh
Cc1csc(NC(=O)CCc2ccc(S(=O)(=O)N3CCOCC3)cc2)n1 | ? | 23µM* | i | 21% | -21
CC(/C=N/NC(=O)CSc1nc(C)cc(C)n1)=C\c1ccccc1 | 9% | ? | i | -4% | -3
N#C/C(=C\c1ccc([N+](=O)[O-])o1)C(=O)Nc1ccc(F)cc1 | ? | i | i | ? | -90*
CCOC(=O)Cn1cnc(-c2ccc([N+](=O)[O-])cc2)c1 | 6% | i | i | -4% | 20
CCCCn1c(SCC(=O)Nc2ccccc2C(F)(F)F)nc2ccsc2c1=O | 10% | 2.6µM* | i | 1% | 10
Cc1nn(Cc2ccc(Cl)cc2Cl)c(C)c1NC(=O)c1sc2ccccc2c1Cl | 9% | i | i | -3% | -3
Cc1ccc(C)c(Cn2c(=O)cc(C(F)(F)F)c3c(C)nn(C)c32)c1 | . | i | i | . | .
COc1ccccc1CNC(=O)c1cc2c(C)nn(Cc3ccc(F)cc3)c2s1 | 3% | i | i | -5% | -52*
Cc1cc(-c2ccccc2)nc(Nc2nc3c(C)cccc3c(=O)[nH]2)n1 | 9.2µM* | i | i | -1% | 3
O=C(C(Br)=Cc1ccccc1)c1ccccc1 | 16µM* | . | . | 2.9µM* | -110*
O=C(O)CCC(=O)N1CCN(S(=O)(=O)c2ccc3ccccc3c2)CC1 | 0% | i | i | 9% | -2
O=C(CSc1nc(CCC2CCCC2)nc2ccccc12)NCc1ccc2c(c1)OCO2 | 10µM* | ? | i | -3% | -9
C=C1C(C(=O)Nc2ccccc2)C1C(=O)Nc1ccccc1 (stereo not drawn) | -1% | i | i | -3% | 6
CCS(=O)(=O)c1nc(S(=O)(=O)c2ccc(C)cc2)c(N2CCCC(C)C2)s1 (stereo not drawn) | 4% | i | i | 23% | ?
O=C(NCc1ccc2c(c1)OCO2)C1CCCN1C(=O)Nc1ccc(Cl)cc1 (stereo not drawn) | -7% | i | i | -19% | 8
Cc1cc(C)cc(NC(=O)CSCn2nnc3c(=O)[nH]c(Cc4ccc(F)cc4)nc32)c1 | . | i | i | . | .
C(=Nc1cccnc1)c1ccc2ccccc2n1 | . | i | i | . | .
O=C(NC(=S)N1CCN(Cc2ccc3c(c2)OCO3)CC1)c1cccc(Br)c1 | 11% | 7.3µM* | ? | 0% | -6
CC1(C)CC[C@]2(C(=O)O)CC[C@]3(C)C(=CC[C@@H]4[C@@]5(C)CC[C@H](O[C@@H]6O[C@H](C(=O)O)[C@@H](O)[C@H](O[C@@H]7OC[C@H](O)[C@H](O)[C@H]7O)[C@H]6O)C(C)(C)[C@@H]5CC[C@]43C)[C@@H]2C1 | ? | i | i | ? | -110*
CCOC(=O)N1CCN(S(=O)(=O)c2ccc(C(=O)Nc3sc4c(c3C(N)=O)CCN(CC)C4)cc2)CC1 | ? | i | ? | 778% | -68*
O=C(Cn1nnc(-c2ccccc2NC(=O)c2ccccc2F)n1)NC1CCCC1 | 24% | i | i | -14% | -7
CCc1ccc(-c2cc(C)no2)cc1S(=O)(=O)N1CCN(c2cccc(Cl)c2)CC1 | . | ? | 3.7µM* | . | .
CCc1oc2ccccc2c1C(=O)c1cc(Br)c(O)c(Br)c1 | 7.3µM* | i | i | -1% | 27
Brc1ccc(-c2nn3c(-c4ccco4)nnc3s2)o1 | 0% | 16µM* | ? | -6% | ?
CN(C)/N=C/C=C1\CCC/C(=C/c2cccs2)C1=O | 23µM* | ? | i | ? | ?
SMILES | MCF10A rereplic | KB-V1 MDR tox | KB-3-1 cytotox | SW480 rerep | IL1B secr inh
CC(C)(C)n1nnnc1C(c1cc2cc3c(cc2[nH]c1=O)OCCO3)N1CCSCC1 (stereo not drawn) | -12% | i | i | -3% | -51*
CCOC(=O)C1=C(N)n2c(s/c(=C\c3ccco3)c2=O)=C(C(=O)OCC)C1c1ccco1 (stereo not drawn) | 5.8µM* | 4.6µM* | 16µM* | ? | 8
CCOc1ccc2[nH]c(=O)c(CN(Cc3ccc(F)cc3)C(=O)c3ccco3)cc2c1 | ? | 15µM* | 16µM* | ? | -21
Cc1ccc(S(=O)(=O)Nc2ccc3c(c2)OCCO3)cc1 | 11% | 23µM* | ? | -12% | -8
O=C(CSc1nc2c(c(=O)[nH]1)CCCC2)Nc1ccc(Br)cc1 | . | i | i | . | .
Cc1nn(C)c(C)c1NC(=O)COc1ccc(Cl)cc1 | -1% | i | i | 3% | 21
COC(=O)/C=C/C(=O)N1CCN(c2ccccc2)CC1 | 17% | i | i | -2% | -91*
N#Cc1nc(NCC(F)F)nc(Nc2cc(F)cc(F)c2)n1 | 4% | ? | ? | 0% | .
COc1cc(CNc2ncnc3c2ncn3[C@H]2CN(Cc3ccncc3)C[C@@H](CO)O2)cc(OC)c1OC | . | i | i | . | 74
CCn1c2ccccc2c2cc(CN3CCN(S(C)(=O)=O)CC3)ccc21 | 22% | 3.3µM* | i | 12% | -9
COc1ccccc1-c1cc2c(c3c1ccn3C)C1CCC2C1 (stereo not drawn) | . | i | i | . | -8
COc1ccc(/C=C2/SC(=S)N(CCCC(=O)Nc3ccc(O)cc3)C2=O)cc1OC | 16% | i | ? | ? | -8
COc1ccc(/C=C/C(=O)NC(=S)N2CCSCC2)cc1 | 3% | i | i | 8% | -10
CCc1ccc(N2C(=O)CSC23C(=O)N(Cc2cccc(F)c2)c2ccccc23)cc1 (stereo not drawn) | . | 12µM* | ? | . | .
COCCCNC(=S)N(Cc1ccccc1)Cc1ccccc1 | 17% | 18µM* | i | -5% | 0
Cc1cc(C)cc(N2C(=O)CC(c3ccc(C(F)(F)F)cc3)C3=C2COC3=O)c1 (stereo not drawn) | . | i | i | . | .
Cc1nn(CC(=O)Nc2ccc(Cl)cc2)c(=O)c2cc(-c3ccccc3)nn12 | 21µM* | i | i | 15µM* | 32
COc1ccc(S(=O)(=O)Nc2ccc3c(c2)C(=O)N([C@H](C)CO)C[C@H](C)[C@@H](CN(C)S(=O)(=O)c2cn(C)cn2)OCCCC[C@H](C)O3)cc1 | . | ? | i | . | 10
COc1ccc(C(=O)C[C@@H]2OC[C@H](C(C)C)N2S(=O)(=O)c2ccc(C)cc2)cc1OC | . | 21µM* | i | . | -12
COc1ccc(C(=O)Nc2cccc(/C=C/c3nc4ccccc4c(=O)[nH]3)c2)cc1 | 6.5µM* | i | ? | ? | -27
C=CCn1c(Sc2ccccc2)nc2c1c(=O)[nH]c(=O)n2C | 2% | 2.3µM* | 7.3µM* | -1% | -3
NC(=O)c1nsc(C(=O)N(c2ccccc2F)C(C(=O)NCc2ccc(F)cc2)c2ccc(O)cc2)c1N (stereo not drawn) | 23µM* | i | ? | ? | -100*
